# Reference: PubChem BioAssay (NCATS)
# Where “and” joins values, the source holds several entries; their conditions need not be identical. Equal entries are not always repeated. Inconclusive results are not listed. A call without a number means that no potency is given here. A number with no mark means an inactive call. Calls of active or inactive are those of the source. The call rests on the fitted dose curve; in most records, active means well fitted curve in the direction sought with a large enough effect; inconclusive means small, poorly fitted or top-dose-only effect, or another doubt; inactive means no such curve, though single readings can be large; an effect the other way counts as inactive or inconclusive.
# Legend:
# [1] = system: C33A; test: Primary qHTS to identify gynecologic anti-cancer compounds using libraries of approved drugs and bioactive compounds (AID 1345084); settings: Gynecologic cancer cell panel viability, ATPlite luminescence, 48 h; series mostly up to 57.5 µM; further: nearly all actives have a fitted effect of over 55% in size; further: potency means the concentration at half of the fitted maximal effect
# In short: (§1)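 Cells, 1,000 per well, plated 16 h, then exposed 48 h at 37 C to compounds. Viability by ATPlite luminescence after 15 min at room temperature.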
# [2] = system: CASKI; test: as above; settings: Gynecologic cancer cell panel viability, ATPlite luminescence, 48 h; series mostly up to 57.5 µM
# In short: as §1
# [3] = system: Es-2; test: as above; settings: Gynecologic cancer cell panel viability, ATPlite luminescence, 48 h; series mostly up to 57.5 µM
# In short: as §1
# [4] = system: HeLa; test: as above; settings: Gynecologic cancer cell panel viability, ATPlite luminescence, 48 h; series mostly up to 57.5 µM
# In short: as §1
# [5] = system: Hek293T; test: as above; settings: Gynecologic cancer cell panel viability, ATPlite luminescence, 48 h, control line for the selectivity index; series mostly up to 57.5 µM
# In short: as §1
# [6] = system: OV90; test: as above; settings: Gynecologic cancer cell panel viability, ATPlite luminescence, 48 h; series mostly up to 57.5 µM
# In short: as §1
# [7] = system: PA-1; test: as above; settings: Gynecologic cancer cell panel viability, ATPlite luminescence, 48 h; series mostly up to 57.5 µM
# In short: as §1
# [8] = system: KB-3-1; test: Cytotoxic Profiling of Annotated Libraries Using Quantitative High-Throughput Screening (AID 1296008); settings: Five cell lines viability, CellTiter-Glo ATP luminescence, 48-72 h; max response: hits give low values; further: nearly all actives have a fitted effect of over 60% in size
# In short: (§2)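 Compounds were pin-transferred onto cells and incubated 48 or 72 hr at 37 degree Celsius, 95% humidity. CellTiter-Glo was added, plates sat 10 min at room temperature, then ATP-coupled luminescence was imaged as the viability read-out.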
# [9] = system: JEG-3; test: Primary qHTS to identify gynecologic anti-cancer compounds using libraries of approved drugs and bioactive compounds (AID 1345084); settings: Gynecologic cancer cell panel viability, ATPlite luminescence, 48 h; series mostly up to 57.5 µM; further: nearly all actives have a fitted effect of over 55% in size; further: potency means the concentration at half of the fitted maximal effect
# In short: as §1
# [10] = system: MCC-13; test: qHTS assay to identify novel small-molecules to repurpose for Merkel cell carcinoma treatment (AID 1296009); settings: MCC and control cell lines, CellTiter-Glo viability, 72 h; series mostly up to 46 µM; further: nearly all actives have a fitted effect of over 60% in size
# In short: (§3)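 Cells exposed to NPC (8-point) and MIPE (11-point) compound dilutions for 72 hr at 37 degree celsius; viability read by CellTiter-Glo luminescence, normalized to no-cell and DMSO in-plate controls.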
# [11] = system: MCC-26; test: as above; settings: MCC and control cell lines, CellTiter-Glo viability, 72 h; series mostly up to 46 µM
# In short: as §3
# [12] = system: MKL-1; test: as above; settings: MCC and control cell lines, CellTiter-Glo viability, 72 h; series mostly up to 46 µM
# In short: as §3
# [13] = system: MKL-2; test: as above; settings: MCC and control cell lines, CellTiter-Glo viability, 72 h; series mostly up to 46 µM
# In short: as §3
# [14] = system: UISO; test: as above; settings: MCC and control cell lines, CellTiter-Glo viability, 72 h; series mostly up to 46 µM
# In short: as §3
# [15] = system: WaGa; test: as above; settings: MCC and control cell lines, CellTiter-Glo viability, 72 h; series mostly up to 46 µM
# In short: as §3
# [16] = system: NIH3T3; test: Cytotoxic Profiling of Annotated Libraries Using Quantitative High-Throughput Screening (AID 1296008); settings: Five cell lines viability, CellTiter-Glo ATP luminescence, 48-72 h; max response: hits give low values; further: nearly all actives have a fitted effect of over 60% in size
# In short: as §2
# [17] = system: HEK293T; test: qHTS assay to identify novel small-molecules to repurpose for Merkel cell carcinoma treatment (AID 1296009); settings: MCC and control cell lines, CellTiter-Glo viability, 72 h; at 44.8 µM (top of the series); further: nearly all actives have a fitted effect of over 60% in size
# In short: as §3
compound,measurement,setting,value
C[C@H]1O[C@@H](O[C@H]2[C@@H](O)C[C@H](O[C@H]3[C@@H](O)C[C@H](O[C@H]4CC[C@@]5(C)[C@H](CC[C@@H]6[C@@H]5C[C@@H](O)[C@]5(C)[C@@H](C7=CC(=O)OC7)CC[C@]65O)C4)O[C@@H]3C)O[C@@H]2C)C[C@H](O)[C@@H]1O,Potency,[1],79.4 nM (active)
same,Potency,[2],447 nM (active)
same,Potency,[3],316 nM (active)
same,Potency,[4],282 nM (active)
same,Potency,[5],316 nM (active)
same,Potency,[6],631 nM (active)
same,Potency,[7],282 nM (active)
CCN(CC)CCC(=O)N1c2ccccc2Sc2ccc(Cl)cc21,max response,[8],24.4%
CCOC(=S)SSC(=S)OCC,max response,[8],4.67%
COc1ccc2c(c1)OC(C)(C)C(c1ccccc1)C2c1ccc(OCCN2CCCC2)cc1 (stereo not given),max response,[8],-26.5%
N[C@@H](Cc1cc(I)c(Oc2ccc(O)c(I)c2)c(I)c1)C(=O)O,Potency,[1],inactive
same,Potency,[2],inactive
same,Potency,[3],inactive
same,Potency,[4],inactive
same,Potency,[5],inactive
same,Potency,[9],inactive
same,Potency,[6],inactive
same,Potency,[7],inactive
CO[C@H]1O[C@@H]2O[C@@]3(C)CC[C@H]4[C@H](C)CC[C@@H]([C@H]1C)[C@@]24OO3,max response,[8],1.88%
C=CCN1CCCC1CNC(=O)c1cc(S(N)(=O)=O)cc(OC)c1OC (stereo not given),max response,[8],5.61%
CCC[C@@H]1C[C@@H](C(=O)N[C@@H]([C@H]2O[C@H](SC)[C@H](O)[C@@H](O)[C@H]2O)[C@H](C)Cl)N(C)C1,max response,[8],4.39%
Nc1nccs1,max response,[8],-12.3%
CC[C@H](C)[C@@H]1NC(=O)[C@H](Cc2ccc(O)cc2)NC(=O)[C@@H](N)CSSC[C@@H](C(=O)N2CCC[C@H]2C(=O)N[C@@H](CC(C)C)C(=O)NCC(N)=O)NC(=O)[C@H](CC(N)=O)NC(=O)[C@H](CCC(N)=O)NC1=O,max response,[8],3.76%
CC1CCC(NC(=O)N(CCCl)N=O)CC1 (stereo not given),max response,[8],8.06%
O=C1N=C2SCCN2C(=O)C1Cc1ccc(Cl)cc1 (stereo not given),max response,[8],-9%
COC(=O)c1ccccc1O,max response,[8],-4.17%
OC1OC[C@@H](O)[C@H](O)[C@@H]1O (stereo not given in full),max response,[8],12.5%
O=C(O)CCC(=O)c1ccc(-c2ccccc2)cc1,outcome,[10],inactive
same,outcome,[11],inactive
same,outcome,[12],inactive
same,outcome,[13],inactive
same,outcome,[14],inactive
same,outcome,[15],inactive
same,Potency,[1],inactive
same,Potency,[2],inactive
same,Potency,[3],inactive
same,Potency,[4],inactive
same,Potency,[5],inactive
same,Potency,[9],inactive
same,Potency,[6],inactive
same,Potency,[7],inactive
Nc1ncnc2c1ncn2[C@H]1CC[C@@H](CO)O1,max response,[8],-2.72%
O=C(OCc1ccccc1)c1ccc(O)cc1,max response,[8],2.26%
same,max response,[16],0.27%
same,outcome,[17],inactive
same,outcome,[10],inactive
same,outcome,[11],inactive
same,outcome,[12],inactive
same,outcome,[13],inactive
same,outcome,[14],inactive
same,outcome,[15],inactive
same,Potency,[1],inactive
same,Potency,[2],inactive
same,Potency,[3],inactive
same,Potency,[4],inactive
same,Potency,[5],inactive
same,Potency,[9],inactive
same,Potency,[6],inactive
same,Potency,[7],inactive
COc1c(O[C@@H]2O[C@H](CO)[C@@H](O)[C@H](O)[C@H]2O)cc2c(c1OC)-c1ccc(SC)c(=O)cc1[C@@H](NC(C)=O)CC2,max response,[8],48.2%
NC(=O)[C@H]1O[C@@H](O)[C@H](O)[C@@H](O)[C@@H]1O,max response,[8],4.29%
C[C@H](NCCc1ccc(O)cc1)[C@H](O)c1ccc(O)cc1,max response,[8],-13.6%
CCCCCCCCCCCCCCCC(=O)OC[C@@H](O)[C@H]1OC[C@H](O)[C@H]1O,max response,[8],-3.59%
CN1C(=O)OC(C)(C)C1=O,max response,[8],3.96%
CC(C)(CO)[C@@H](O)C(=O)NCCCC(=O)O,max response,[8],-10.7%
CC(O)[C@H]1CC[C@H]2[C@@H]3CC[C@@H]4C[C@@H](O)CC[C@]4(C)[C@H]3CC[C@]12C (stereo not given in full),max response,[8],-16.3%
C=CCCCCCCCCC(=O)OC,max response,[8],9.89%
C=C1[C@H](CO)[C@@H](O)C[C@@H]1n1cnc2c(=O)[nH]c(N)nc21,Potency,[1],inactive
same,Potency,[2],inactive
same,Potency,[3],inactive
same,Potency,[4],inactive
same,Potency,[5],inactive
same,Potency,[9],inactive
same,Potency,[6],inactive
same,Potency,[7],inactive
C(=C\c1ccncc1)/c1ccccc1,max response,[8],1.91% and -0.505%
C[N+]1(C)[C@@H]2CC(OC(=O)C(O)(c3cccs3)c3cccs3)C[C@H]1[C@@H]1O[C@@H]12 (stereo not given in full),max response,[8],-8.8%
Oc1ccc(/C=C/c2cc(O)cc(O)c2)cc1,outcome,[10],inactive
same,outcome,[11],inactive
same,outcome,[12],inactive
same,outcome,[14],inactive
same,Potency,[3],25100 nM (active)
COc1ccc(C(=O)CCC(=O)O)c2ccccc12,max response,[8],-0.566%
COc1ccc(C[C@H](C)NC[C@@H](O)c2ccc(O)c(NC=O)c2)cc1,max response,[8],5.8%
same,Potency,[1],inactive
same,Potency,[2],inactive
same,Potency,[4],inactive
same,Potency,[9],inactive
same,Potency,[6],inactive
same,Potency,[7],inactive
